33 compounds from PubChem BioAssay (EPA / NIEHS) can be followed below.

What is called AC50 is the concentration at which the activity in the assay is half-maximal.

The structures appear in SMILES notation. Records with an inconclusive call do not appear. Activity calls are given as the source filed them. The calls were made as follows, unless noted: active = hit-call score of the fitted dose curve at least 0.9, where 1 is the maximum; inconclusive = response in the unintended direction; inactive = score below 0.9.

The target of assay [1] is Estrogen receptor (Homo sapiens) (UniProt P03372). The assay is described as follows: CCTE_Deisenroth_AIME_96WELL_LUC_Active: CCTE's 96-well Estrogen Receptor Transactivation Assay with AIME metabolic competence (ERTA luciferase; metabolism positive), Deisenroth Lab (AID 2284023). Put shortly:
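Chemicals pre-incubated 2 h with alginate-immobilized phenobarbital/beta-naphthoflavone-induced male Sprague Dawley rat liver S9, then medium transferred to VM7Luc4E2 cells for 24 h luciferase read-out. 10-point series 0.002 - 200 uM; fitted relative to 17beta-estradiol.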

The target is the same in assay [2]. The assay is described as follows: CCTE_Deisenroth_AIME_96WELL_LUC_Inactive: CCTE's 96-well Estrogen Receptor Transactivation Assay without AIME metabolic competence (ERTA luciferase; metabolism negative), Deisenroth Lab (AID 2284025). Put shortly: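 VM7Luc4E2 breast cells, luciferase read 24 h after dosing with medium pre-incubated 2 h on alginate-water lids (metabolism negative). 10-point series 0.002–200 uM, single technical replicate, n≥4; fit relative to 17beta-estradiol.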

Assay [3] in a line: CCTE_Deisenroth_AIME_96WELL_CTox_Active: Cytotoxicity Assessment (CTOX) in CCTE's 96-well Estrogen Receptor Transactivation Assay with AIME metabolic competence (metabolism positive), Deisenroth Lab (AID 2284028). The method, boiled down:
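Chemicals (0.002–200 uM) were first incubated 2 h with alginate-immobilized phenobarbital/beta-naphthoflavone-induced male rat liver S9; conditioned medium then went onto VM7Luc4E2 cells for 24 h, with viability read by protease-substrate fluorescence, fitted bidirectionally.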

Assay [4] is described as follows: CCTE_Deisenroth_AIME_96WELL_CTox_Inactive: Cytotoxicity Assessment (CTOX) in CCTE's 96-well Estrogen Receptor Transactivation Assay without AIME metabolic competence (metabolism negative), Deisenroth Lab (AID 2284029). The method, boiled down:
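Chemicals (10-point series, 0.002-200 uM) were incubated 2 h with alginate-water microspheres lacking S9. The conditioned medium was then transferred onto VM7Luc4E2 cells for 24 h. Viability was measured by protease-substrate cleavage to a fluorescent probe, with loss of signal fitted bidirectionally; n≥4 experimental replicates.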

Assay [5] can be described thus: CCTE_Shafer_MEA_dev_firing_rate_mean: CCTE's Neural Network Formation Assay for Mean Firing Rate, Shafer Lab (AID 2284031; active = hit-call score of the fitted dose curve at least 0.9, where 1 is the maximum; inactive = score below 0.9;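 also: AUC of well mean spike rate recorded on DIV 5 7 9 and 12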;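 as to AC50: curve fitted for loss of firing so AC50 reflects decreased mean firing rate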). Put shortly: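 Developing rat cortical networks on MEA plates undergo 12-day compound exposure. Firing frequency, averaged across active electrodes, is integrated as area under the curve over four recording days, referenced to DMSO.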
Assay [6] can be described thus: CCTE_Shafer_MEA_dev_per_burst_spike_percent: CCTE's Neural Network Formation Assay for Percent of Spikes in a Burst, Shafer Lab (AID 2284032; active = hit-call score of the fitted dose curve at least 0.9, where 1 is the maximum; inactive = score below 0.9;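 as to AC50: fitted as a decrease in burst spike percentage below DMSO baseline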). The method, boiled down:
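Rat primary cortical neurons on 16-electrode MEA wells, dosed from plating day 0 for 12 days with renewal on DIV 5 and 9; spikes-in-bursts percentage averaged over bursting electrodes, collapsed as AUC across days 5, 7, 9, 12; loss direction versus DMSO.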

Assay [7] can be described thus: CCTE_Shafer_MEA_dev_active_electrodes_number: CCTE's Neural Network Formation Assay for Number of Active Electrodes, Shafer Lab (AID 2284040).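 As to AC50: potency for loss of active electrodes versus DMSO so lower counts are hits.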 The method, boiled down:
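Rat cortical primary cultures, 1.5 x 10^5 cells/well, PEI-coated MEA, laminin drop. Continuous exposure DIV 0–12; full media/compound change DIV 5, 9. Readout: electrodes with mean firing ≥5 spikes/min; AUC across days; loss vs DMSO.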

In assay [8] the target is Estrogen receptor (Homo sapiens) (UniProt P03372). Kind of assay: CCTE_Deisenroth_AIME_384WELL_LUC_Active: CCTE's 384-well Estrogen Receptor Transactivation Assay with AIME metabolic competence (ERTA luciferase; metabolism positive), Deisenroth Lab (AID 2284030). Put shortly: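 Chemicals (10-point, 0.002-200 uM) were first incubated 2 hours with alginate-immobilized induced male Sprague Dawley rat liver S9. The conditioned medium was then applied to VM7Luc4E2 cells for 24 hours, with ER luciferase induction read by luminescence relative to 17beta-estradiol.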

Assay [9] is described as follows: CCTE_Deisenroth_AIME_384WELL_CTox_Active: Cytotoxicity Assessment (CTOX) in CCTE's 384-well Estrogen Receptor Transactivation Assay with AIME metabolic competence (metabolism positive), Deisenroth Lab (AID 2284037).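 Also: activity means signal loss indicating cell death.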 The method, boiled down:
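VM7Luc4E2 breast cells received medium pre-incubated 2 h with chemical over alginate microspheres holding induced male Sprague Dawley rat liver S9; viability read 24 h later by protease-substrate fluorescence. Loss of signal, bidirectional fit, 0.002–200 uM.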

The nature of assay [10]: CCTE_Deisenroth_AIME_384WELL_CTox_Inactive: Cytotoxicity Assessment (CTOX) in CCTE's 384-well Estrogen Receptor Transactivation Assay without AIME metabolic competence (metabolism negative), Deisenroth Lab (AID 2284039).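 Also: cell viability via live-cell protease substrate cleaved to fluorescent probe.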 Put shortly: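 Fluorescent protease-substrate viability readout after 24 h exposure of VM7Luc4E2 cells to conditioned medium. Chemicals (0.002–200 uM) first sat 2 h over alginate-water beads, no S9. Data fitted bidirectionally, loss of signal meaning viability loss.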

Chain of Estrogen receptor (Homo sapiens) (P03372 whole entry, looked up): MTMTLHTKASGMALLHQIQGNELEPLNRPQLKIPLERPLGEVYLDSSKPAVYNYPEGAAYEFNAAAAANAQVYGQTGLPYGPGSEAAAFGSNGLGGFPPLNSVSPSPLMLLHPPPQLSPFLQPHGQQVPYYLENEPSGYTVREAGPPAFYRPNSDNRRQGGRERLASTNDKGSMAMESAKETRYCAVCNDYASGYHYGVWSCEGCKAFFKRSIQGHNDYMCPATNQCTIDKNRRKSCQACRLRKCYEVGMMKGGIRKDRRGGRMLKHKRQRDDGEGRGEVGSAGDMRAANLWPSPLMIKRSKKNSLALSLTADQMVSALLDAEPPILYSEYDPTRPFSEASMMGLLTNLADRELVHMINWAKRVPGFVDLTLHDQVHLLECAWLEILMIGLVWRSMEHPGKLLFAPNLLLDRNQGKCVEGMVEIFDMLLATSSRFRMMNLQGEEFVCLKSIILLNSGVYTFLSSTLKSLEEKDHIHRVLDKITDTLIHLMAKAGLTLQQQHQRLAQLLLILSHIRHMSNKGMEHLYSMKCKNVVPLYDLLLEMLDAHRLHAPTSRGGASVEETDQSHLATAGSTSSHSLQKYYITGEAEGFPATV

For `Oc1ccc(O)cc1`, the concentration at half-maximal activity (AC50) was 50.2 µM (active) in [1] and 71.8 µM (active) in assay [2]. Moreover, the outcome in assay [3] and in assay [4] was inactive.
For `S=c1[nH]c2ccccc2s1`, the call in [3] was inactive.
Consider `CN(C)CCCN1c2ccccc2Sc2ccc(Cl)cc21`, for which the AC50 is 3.43 µM (active) in [5], 6.1 µM (active) in [6] and 5.17 µM (active) in assay [7].
`COC(=O)[C@H]1[C@H]2C[C@@H]3c4[nH]c5cc(OC)ccc5c4CCN3C[C@H]2C[C@@H](OC(=O)c2cc(OC)c(OC)c(OC)c2)[C@@H]1OC`: the AC50 was 2.8 µM (active) in [5], 5.76 µM (active) in assay [6] and 5.24 µM (active) in assay [7].
On to `CCCCCCCC(=O)OC`, for which the result in assay [8], in assay [9] and in [10] was inactive.
For `C/C=C/C=C/C(=O)O`, the compound was classed as inactive in [9] and in [10].
For `CC(C)c1cccc(C(C)C)c1`, the call in assay [8], in assay [9] and in [10] was inactive.
Take `O=C1CCCCC1`: the outcome in assay [8], in assay [9] and in assay [10] was inactive.
On to `CCOCCOCCO`, for which the call in assay [9] and in assay [10] was inactive.
As for `O=C(O)c1cccnc1`, in [10], the result was inactive.
Turning to `O=C(O)CC(O)(CC(=O)O)C(=O)O`, the compound was classed as inactive in assay [8] and in assay [9].
In the case of `Oc1ccccc1O`, the results for the AC50 in assay [9] and in assay [10] were 100 µM (active) and 51.8 µM (active), respectively.
In the case of `CC(=O)CC(c1ccccc1)c1c(O)c2ccccc2oc1=O` (stereo not drawn), the call in assay [5], in assay [6], in [9] and in assay [10] was inactive. Besides, in assay [7], the AC50 is 2.98 µM (active).
Regarding `O=C(O)c1[nH]n(-c2ccc(S(=O)(=O)O)cc2)c(=O)c1N=Nc1ccc(S(=O)(=O)O)cc1`, the compound was called inactive in assay [8]. In addition, the AC50 in assay [9] and in assay [10] was 100 µM (active) each time.
As for `CN(C)CCCN(C)CCCN(C)C`, the compound was classed as inactive in assay [8], in [9] and in assay [10].
Turning to `CC(=O)O`, the compound was called inactive in [9] and in assay [10].
Regarding `CCCCCCC(CCCCCCCCCCC(=O)OCC(COC(C)=O)OC(C)=O)OC(C)=O` (stereo not drawn), the compound was classed as inactive in [8] and in assay [10].
Consider `CC(=O)OCC(COC(C)=O)OC(C)=O`, for which the outcome in assay [9] was inactive.
Consider `CCCCCCCCCCCCCCCCO`, for which the call in [8] and in assay [9] was inactive.
Take `Cc1occc(=O)c1O`: the outcome in assay [10] was inactive.
On to `CC(C)OC(=O)C(C)(C)Oc1ccc(C(=O)c2ccc(Cl)cc2)cc1`, for which the outcome in assay [8], in [9] and in assay [10] was inactive.
In the case of `O=C1NC(=O)C(c2ccccc2)(c2ccccc2)N1`, the call in assay [5], in assay [6] and in assay [7] was inactive.
For `COC(=O)CCC(=O)OC`, the result in [8] was inactive.
In the case of `CCCCC(CC)CO` (stereo not drawn), the outcome in assay [9] and in assay [10] was inactive.
In the case of `NC1CCCCC1`, the compound was classed as inactive in [8].
Turning to `O=C1O[C@H]([C@H](O)CO)C(O)=C1O`, the call in [10] was inactive.
`NC=O`: the compound was classed as inactive in assay [9] and in assay [10].
For `CC1(C)C(=O)NC(=O)N1CO`, the compound was classed as inactive in [8], in assay [9] and in [10].
`COC(=O)CCCC(=O)OC`: the result in assay [9] was inactive.
Consider `CC(C)(O)c1ccc(CNC(=O)c2cccnc2Oc2ccc(F)cc2)cc1`, for which, in [9], the compound was called inactive.
For `O=[Si]=O`, the compound was called inactive in assay [8], in [9] and in [10].
For the compound `OCC(O)CO`, the outcome in assay [5], in assay [6] and in assay [7] was inactive.
On to `CCCCCCC(C=O)=Cc1ccccc1`, for which the outcome in assay [10] was inactive.
